Tests used:
[1] = molecular target: Mitogen-activated protein kinase 3 (Homo sapiens) (UniProt P27361); conditions: at 1 µM;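 note: values are mean percent inhibition of MAPK3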
[2] = molecular target: SRSF protein kinase 3 (Homo sapiens) (UniProt Q9UPE1); conditions: at 0.1 µM
[3] = molecular target: SRSF protein kinase 3 (Homo sapiens) (UniProt Q9UPE1); conditions: at 1 µM
[4] = molecular target: Mitogen-activated protein kinase 14 (Homo sapiens) (UniProt Q16539); conditions: at 0.1 µM
[5] = molecular target: Mitogen-activated protein kinase 14 (Homo sapiens) (UniProt Q16539); conditions: at 1 µM
[6] = molecular target: Mitogen-activated protein kinase 11 (Homo sapiens) (UniProt Q15759); conditions: at 0.1 µM
Mitogen-activated protein kinase 11 (Homo sapiens), sequence (Q15759 whole entry): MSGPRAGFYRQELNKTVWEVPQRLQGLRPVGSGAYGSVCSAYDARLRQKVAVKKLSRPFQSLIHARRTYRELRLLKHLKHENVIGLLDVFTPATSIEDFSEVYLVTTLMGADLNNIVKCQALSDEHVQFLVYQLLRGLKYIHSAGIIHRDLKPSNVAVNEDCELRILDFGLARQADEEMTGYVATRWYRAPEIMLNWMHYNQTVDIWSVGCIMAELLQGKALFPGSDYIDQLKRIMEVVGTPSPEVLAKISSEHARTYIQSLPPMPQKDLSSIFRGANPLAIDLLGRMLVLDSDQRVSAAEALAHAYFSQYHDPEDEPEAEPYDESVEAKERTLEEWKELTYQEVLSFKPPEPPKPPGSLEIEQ

[7] = molecular target: Mitogen-activated protein kinase 11 (Homo sapiens) (UniProt Q15759); conditions: at 1 µM
[8] = molecular target: T1, Mitogen-activated protein kinase 13 (Homo sapiens) (UniProt O15264); conditions: at 0.1 µM
T1 sequence (whole entry): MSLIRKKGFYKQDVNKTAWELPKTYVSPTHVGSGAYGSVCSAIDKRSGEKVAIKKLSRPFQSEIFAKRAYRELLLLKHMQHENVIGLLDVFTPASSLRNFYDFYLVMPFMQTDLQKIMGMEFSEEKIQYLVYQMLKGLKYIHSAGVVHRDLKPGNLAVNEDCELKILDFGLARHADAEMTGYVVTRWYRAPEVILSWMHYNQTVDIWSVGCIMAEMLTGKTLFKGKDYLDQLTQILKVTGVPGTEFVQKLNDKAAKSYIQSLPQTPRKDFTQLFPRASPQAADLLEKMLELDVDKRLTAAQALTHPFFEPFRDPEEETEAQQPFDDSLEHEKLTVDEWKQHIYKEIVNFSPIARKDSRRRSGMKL

[9] = molecular target: T1, Mitogen-activated protein kinase 13 (Homo sapiens); conditions: at 1 µM
[10] = molecular target: T2, Mitogen-activated protein kinase 12 (Homo sapiens) (UniProt P53778); conditions: at 0.1 µM
T2 sequence (whole entry): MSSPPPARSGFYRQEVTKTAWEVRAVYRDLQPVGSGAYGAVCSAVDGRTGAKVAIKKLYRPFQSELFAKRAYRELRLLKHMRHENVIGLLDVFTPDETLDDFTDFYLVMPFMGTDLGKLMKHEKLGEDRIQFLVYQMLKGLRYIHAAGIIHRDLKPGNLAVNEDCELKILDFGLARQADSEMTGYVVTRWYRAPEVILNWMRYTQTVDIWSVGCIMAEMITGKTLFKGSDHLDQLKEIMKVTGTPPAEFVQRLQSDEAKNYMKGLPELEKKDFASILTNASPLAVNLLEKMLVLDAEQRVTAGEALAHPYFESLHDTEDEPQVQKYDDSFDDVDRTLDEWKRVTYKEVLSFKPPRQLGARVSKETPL

[11] = molecular target: T2, Mitogen-activated protein kinase 12 (Homo sapiens); conditions: at 1 µM
[12] = molecular target: SRSF protein kinase 1 (Homo sapiens) (UniProt Q96SB4); conditions: at 0.1 µM
SRSF protein kinase 1 (Homo sapiens), sequence (Q96SB4 whole entry, canonical isoform): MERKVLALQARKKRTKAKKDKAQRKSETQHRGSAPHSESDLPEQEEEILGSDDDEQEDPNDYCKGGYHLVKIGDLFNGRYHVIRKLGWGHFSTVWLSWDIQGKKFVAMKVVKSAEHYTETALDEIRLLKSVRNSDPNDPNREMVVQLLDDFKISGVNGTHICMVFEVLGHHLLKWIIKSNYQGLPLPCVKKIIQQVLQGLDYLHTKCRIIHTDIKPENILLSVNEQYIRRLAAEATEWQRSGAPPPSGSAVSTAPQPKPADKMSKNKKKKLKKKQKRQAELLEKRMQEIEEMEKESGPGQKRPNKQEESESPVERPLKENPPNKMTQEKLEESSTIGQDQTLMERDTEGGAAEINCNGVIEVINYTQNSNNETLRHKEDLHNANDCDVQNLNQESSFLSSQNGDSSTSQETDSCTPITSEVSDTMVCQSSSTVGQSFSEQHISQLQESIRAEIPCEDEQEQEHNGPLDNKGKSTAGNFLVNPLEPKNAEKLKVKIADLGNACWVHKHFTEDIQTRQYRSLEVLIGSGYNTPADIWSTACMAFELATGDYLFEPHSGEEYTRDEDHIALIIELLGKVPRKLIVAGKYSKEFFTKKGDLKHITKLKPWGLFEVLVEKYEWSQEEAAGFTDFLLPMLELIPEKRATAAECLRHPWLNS

[13] = molecular target: SRSF protein kinase 1 (Homo sapiens) (UniProt Q96SB4); conditions: at 1 µM
[14] = molecular target: Phosphatidylinositol 4,5-bisphosphate 3-kinase catalytic subunit alpha isoform (Homo sapiens) (UniProt P42336); conditions: at 0.1 µM
Phosphatidylinositol 4,5-bisphosphate 3-kinase catalytic subunit alpha isoform (Homo sapiens), sequence (P42336 whole entry, canonical isoform): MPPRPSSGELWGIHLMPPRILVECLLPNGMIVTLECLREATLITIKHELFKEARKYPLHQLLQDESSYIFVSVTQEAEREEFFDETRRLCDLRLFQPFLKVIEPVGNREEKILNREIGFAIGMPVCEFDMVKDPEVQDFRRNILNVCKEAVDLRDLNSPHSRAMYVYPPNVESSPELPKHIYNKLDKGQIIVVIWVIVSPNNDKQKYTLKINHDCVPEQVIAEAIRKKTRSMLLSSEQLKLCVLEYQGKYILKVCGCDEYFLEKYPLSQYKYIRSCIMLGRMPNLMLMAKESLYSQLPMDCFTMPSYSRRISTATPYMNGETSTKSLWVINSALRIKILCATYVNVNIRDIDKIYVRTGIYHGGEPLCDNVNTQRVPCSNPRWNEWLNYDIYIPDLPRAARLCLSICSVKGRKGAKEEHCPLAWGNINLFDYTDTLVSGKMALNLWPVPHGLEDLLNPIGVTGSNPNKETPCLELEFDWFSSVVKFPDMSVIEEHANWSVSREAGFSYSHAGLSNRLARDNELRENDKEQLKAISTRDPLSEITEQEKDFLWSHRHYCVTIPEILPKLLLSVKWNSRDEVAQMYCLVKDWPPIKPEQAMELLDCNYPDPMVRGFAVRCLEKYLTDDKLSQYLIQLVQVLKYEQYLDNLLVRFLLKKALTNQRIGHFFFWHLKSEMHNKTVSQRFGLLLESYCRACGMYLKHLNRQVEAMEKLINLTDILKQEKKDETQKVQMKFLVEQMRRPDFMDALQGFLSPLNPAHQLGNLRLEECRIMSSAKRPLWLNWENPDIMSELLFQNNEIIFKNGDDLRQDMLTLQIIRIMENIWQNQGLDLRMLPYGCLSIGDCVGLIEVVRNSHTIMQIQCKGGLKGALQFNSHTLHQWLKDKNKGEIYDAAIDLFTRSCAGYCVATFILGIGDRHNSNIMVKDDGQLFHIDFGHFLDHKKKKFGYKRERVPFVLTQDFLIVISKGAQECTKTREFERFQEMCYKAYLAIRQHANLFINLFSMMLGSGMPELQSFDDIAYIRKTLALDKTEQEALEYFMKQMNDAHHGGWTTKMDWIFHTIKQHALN

[15] = molecular target: Phosphatidylinositol 4,5-bisphosphate 3-kinase catalytic subunit alpha isoform (Homo sapiens) (UniProt P42336); conditions: at 1 µM
[16] = molecular target: T3, Phosphatidylinositol 4,5-bisphosphate 3-kinase catalytic subunit delta isoform (Homo sapiens) (UniProt O00329); conditions: at 0.1 µM
T3 sequence (whole entry): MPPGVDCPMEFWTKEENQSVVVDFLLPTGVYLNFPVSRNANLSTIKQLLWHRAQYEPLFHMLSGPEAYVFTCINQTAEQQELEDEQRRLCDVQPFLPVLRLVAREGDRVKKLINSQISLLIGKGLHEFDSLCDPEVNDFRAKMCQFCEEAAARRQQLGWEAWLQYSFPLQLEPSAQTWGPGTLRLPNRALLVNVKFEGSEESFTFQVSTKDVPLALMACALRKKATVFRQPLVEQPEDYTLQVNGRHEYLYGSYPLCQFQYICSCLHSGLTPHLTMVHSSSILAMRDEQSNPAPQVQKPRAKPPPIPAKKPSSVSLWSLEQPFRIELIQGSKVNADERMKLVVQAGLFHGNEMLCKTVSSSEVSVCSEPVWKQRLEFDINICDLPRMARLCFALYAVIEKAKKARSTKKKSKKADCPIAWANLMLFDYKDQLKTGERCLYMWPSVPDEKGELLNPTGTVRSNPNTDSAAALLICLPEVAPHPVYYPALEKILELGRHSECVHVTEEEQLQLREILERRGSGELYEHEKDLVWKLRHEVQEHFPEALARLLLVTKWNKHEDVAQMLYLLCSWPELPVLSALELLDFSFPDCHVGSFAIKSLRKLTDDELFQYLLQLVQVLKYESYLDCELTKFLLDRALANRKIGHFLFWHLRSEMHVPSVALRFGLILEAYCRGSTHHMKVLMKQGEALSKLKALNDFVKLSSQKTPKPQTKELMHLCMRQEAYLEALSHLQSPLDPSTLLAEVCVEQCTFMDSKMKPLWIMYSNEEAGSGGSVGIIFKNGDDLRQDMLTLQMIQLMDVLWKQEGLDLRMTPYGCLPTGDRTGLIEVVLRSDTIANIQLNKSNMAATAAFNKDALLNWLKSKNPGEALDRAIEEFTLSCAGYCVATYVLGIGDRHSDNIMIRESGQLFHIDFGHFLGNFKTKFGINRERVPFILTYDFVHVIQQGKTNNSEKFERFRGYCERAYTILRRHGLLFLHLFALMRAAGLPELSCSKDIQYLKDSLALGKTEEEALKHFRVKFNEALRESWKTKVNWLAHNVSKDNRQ

[17] = molecular target: T3, Phosphatidylinositol 4,5-bisphosphate 3-kinase catalytic subunit delta isoform (Homo sapiens); conditions: at 1 µM
[18] = molecular target: Phosphatidylinositol 4-kinase beta (Homo sapiens) (UniProt Q9UBF8); conditions: at 0.1 µM
Phosphatidylinositol 4-kinase beta (Homo sapiens), sequence (Q9UBF8 2-816 limits assumed): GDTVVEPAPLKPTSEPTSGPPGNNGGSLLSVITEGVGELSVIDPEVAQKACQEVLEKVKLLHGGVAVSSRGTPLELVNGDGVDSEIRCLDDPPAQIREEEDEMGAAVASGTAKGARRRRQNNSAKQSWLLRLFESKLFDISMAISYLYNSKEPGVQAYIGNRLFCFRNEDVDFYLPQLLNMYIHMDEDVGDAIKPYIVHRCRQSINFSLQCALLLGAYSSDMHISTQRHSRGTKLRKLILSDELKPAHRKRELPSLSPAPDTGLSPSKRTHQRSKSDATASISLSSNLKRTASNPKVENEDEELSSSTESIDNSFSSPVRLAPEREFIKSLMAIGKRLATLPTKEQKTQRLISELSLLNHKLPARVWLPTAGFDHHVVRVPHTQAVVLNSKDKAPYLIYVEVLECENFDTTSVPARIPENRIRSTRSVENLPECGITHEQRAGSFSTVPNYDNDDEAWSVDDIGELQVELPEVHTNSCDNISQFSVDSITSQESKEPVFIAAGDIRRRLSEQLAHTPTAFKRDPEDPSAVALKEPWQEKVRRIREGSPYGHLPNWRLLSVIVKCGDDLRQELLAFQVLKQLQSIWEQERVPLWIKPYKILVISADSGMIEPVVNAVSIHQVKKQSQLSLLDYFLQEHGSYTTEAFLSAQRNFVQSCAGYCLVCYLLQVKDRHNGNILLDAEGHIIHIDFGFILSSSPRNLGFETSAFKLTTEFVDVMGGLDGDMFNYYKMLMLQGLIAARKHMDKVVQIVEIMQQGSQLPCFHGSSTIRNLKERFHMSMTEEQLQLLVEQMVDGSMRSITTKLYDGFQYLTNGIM

[19] = molecular target: Phosphatidylinositol 4-kinase beta (Homo sapiens) (UniProt Q9UBF8); conditions: at 1 µM
[20] = molecular target: Sphingosine kinase 1 (Homo sapiens) (UniProt Q9NYA1); conditions: at 0.1 µM;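 note: mean percent inhibition of SPHK1 activity, measured within the GSK PKIS screening panel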
Sphingosine kinase 1 (Homo sapiens), sequence (Q9NYA1 whole entry): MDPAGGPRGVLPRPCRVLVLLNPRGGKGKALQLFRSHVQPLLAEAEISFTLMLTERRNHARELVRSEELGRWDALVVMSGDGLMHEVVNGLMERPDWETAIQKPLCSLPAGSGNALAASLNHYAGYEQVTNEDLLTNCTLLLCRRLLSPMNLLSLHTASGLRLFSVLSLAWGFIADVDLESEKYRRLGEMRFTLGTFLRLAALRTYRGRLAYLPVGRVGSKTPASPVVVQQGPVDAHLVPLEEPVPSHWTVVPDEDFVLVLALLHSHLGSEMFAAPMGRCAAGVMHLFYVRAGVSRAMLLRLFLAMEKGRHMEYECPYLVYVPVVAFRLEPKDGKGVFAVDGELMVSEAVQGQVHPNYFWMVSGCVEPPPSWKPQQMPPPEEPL

Mitogen-activated protein kinase 14 (Homo sapiens), sequence (Q16539 whole entry): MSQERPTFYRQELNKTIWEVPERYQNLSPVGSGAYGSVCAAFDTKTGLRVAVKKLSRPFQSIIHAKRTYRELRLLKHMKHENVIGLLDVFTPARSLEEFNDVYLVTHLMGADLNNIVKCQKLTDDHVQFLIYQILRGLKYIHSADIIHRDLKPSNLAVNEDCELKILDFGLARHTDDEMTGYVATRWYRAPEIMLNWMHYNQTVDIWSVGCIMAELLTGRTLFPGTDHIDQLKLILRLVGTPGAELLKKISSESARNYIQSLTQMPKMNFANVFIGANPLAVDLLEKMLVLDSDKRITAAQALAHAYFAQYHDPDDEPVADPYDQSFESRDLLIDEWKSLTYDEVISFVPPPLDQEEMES
SRSF protein kinase 3 (Homo sapiens), sequence (Q9UPE1 whole entry): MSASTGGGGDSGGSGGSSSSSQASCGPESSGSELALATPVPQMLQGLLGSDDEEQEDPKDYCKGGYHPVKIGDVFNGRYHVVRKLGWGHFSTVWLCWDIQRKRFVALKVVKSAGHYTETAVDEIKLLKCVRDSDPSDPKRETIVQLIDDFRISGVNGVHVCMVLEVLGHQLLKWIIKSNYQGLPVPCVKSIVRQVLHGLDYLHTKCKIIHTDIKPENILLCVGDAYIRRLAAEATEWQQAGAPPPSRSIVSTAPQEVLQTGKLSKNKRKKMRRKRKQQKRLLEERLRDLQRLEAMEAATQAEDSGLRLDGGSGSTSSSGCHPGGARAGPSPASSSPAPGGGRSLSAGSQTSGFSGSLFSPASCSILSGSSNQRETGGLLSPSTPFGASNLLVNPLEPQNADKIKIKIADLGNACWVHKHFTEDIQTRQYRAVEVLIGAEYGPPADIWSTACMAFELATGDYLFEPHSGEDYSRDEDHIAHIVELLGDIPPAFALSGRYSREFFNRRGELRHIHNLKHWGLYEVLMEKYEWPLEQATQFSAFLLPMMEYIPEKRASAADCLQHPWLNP
Mitogen-activated protein kinase 3 (Homo sapiens), sequence (P27361 whole entry): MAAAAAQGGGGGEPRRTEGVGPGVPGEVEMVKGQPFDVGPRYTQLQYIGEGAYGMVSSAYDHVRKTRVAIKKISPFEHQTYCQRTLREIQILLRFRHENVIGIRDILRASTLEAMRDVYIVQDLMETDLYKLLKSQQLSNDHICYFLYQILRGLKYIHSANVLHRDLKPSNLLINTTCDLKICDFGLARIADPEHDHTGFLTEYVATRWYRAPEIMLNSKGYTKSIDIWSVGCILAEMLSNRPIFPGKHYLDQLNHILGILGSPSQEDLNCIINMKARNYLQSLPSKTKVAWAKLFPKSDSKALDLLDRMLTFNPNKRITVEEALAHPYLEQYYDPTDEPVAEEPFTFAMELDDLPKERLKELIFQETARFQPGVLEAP

SMILES	inhibition [1]	inhibition [2]	inhibition [3]	inhibition [4]	inhibition [5]	inhibition [6]	inhibition [7]	inhibition [8]	inhibition [9]	inhibition [10]	inhibition [11]	inhibition [12]	inhibition [13]	inhibition [14]	inhibition [15]	inhibition [16]	inhibition [17]	inhibition [18]	inhibition [19]	inhibition [20]
COc1cc(Nc2nccc(Nc3ccc4c(C)n[nH]c4c3)n2)cc(OC)c1OC	2.18%	1.08%	0.79%	4.78%	10%	2.04%	6.13%	3.72%	4.71%	-0.26%	1.69%	-2.15%	-3.51%	1.57%	3.03%	2.45%	21.3%	3.96%	4.89%	-0.37%
Fc1ccc(-c2cc(-c3c[nH]nc3-c3ccccn3)ccn2)cc1	4.81%	-1.32%	1.09%	5.14%	37%	5.12%	12.5%	-1%	3.97%	2.24%	3.28%	-0.82%	1.31%	4.44%	3.51%	2.06%	3.22%	-6.09%	-0.81%	1.6%
COc1ccc(-c2cc(-c3c[nH]nc3-c3ccccn3)ccn2)cc1	8.82%	-0.83%	0.75%	7.92%	37.2%	4.7%	14.1%	2.12%	4.1%	4.31%	2.33%	-1.02%	2.7%	3.47%	1.91%	-0.37%	0.72%	2.38%	2.14%	1.57%
COc1ccc(-c2cc3c(N)ncnc3o2)cc1	-1.51%	-0.13%	-0.8%	-1.46%	0.41%	-1.4%	-0.96%	-2.33%	-2.56%	-1.44%	-1.89%	-1.58%	1.06%	-1.98%	-0.52%	-0.57%	0.07%	-0.47%	-0.47%	9.34%
[O-][S+]1CCN(Cc2ccc(-c3ccc4ncnc(Nc5ccc(OCc6cccc(F)c6)c(Cl)c5)c4c3)o2)CC1	4.13%	-2.3%	-1%	15.9%	14.9%	7.73%	6.99%	4.67%	3%	3.02%	4.04%	-1.9%	-2.12%	5.72%	6.58%	2.17%	6.89%	0.59%	-7.5%	-0.15%
Cc1cccc(Nc2ncc(-c3ccccc3)o2)c1	3.87%	3.41%	-1.61%	5.91%	6.59%	3.23%	6.62%	1.76%	2.94%	2.73%	4.77%	-2.35%	0.2%	0.69%	-0.17%	0.73%	1.52%	1.05%	2.54%	1%
CNC(=O)c1cncc(/C=C/c2ccccc2Cl)c1	2.18%	-0.92%	2.45%	-6.55%	-0.16%	2.14%	2.01%	1.17%	-0.14%	-1.75%	-0.18%	0.65%	3.33%	1.22%	1.59%	0.5%	0.38%	3.54%	1.28%	0.48%

Reference: ChEMBL document CHEMBL1961873, “Compounds: GSK PKIS; Assays: Nanosyn kinase panel” (2012)
